Bioassay records (PubChem BioAssay)
In the library only some 3.4% were active in any assay of this set; here they are far more common.
SMARCA2 activ: SMARCA2 function activation, primary screen; MG213 cells, MMTV-luciferase reporter, dexamethasone, overnight; activation, % at 9.1 µM; hit rate 1% among 370,000; in the data active = activation above about 7.8%
Gli-Sufu antag: blocks Gli-Sufu signaling in a luciferase reporter. Sufu-KO-LIGHT fibroblasts, Gli luciferase reporter luminescence. inhibition, % at 5 µM. hit rate 0.74% among 340,000. AID 588413;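 active = inhibition above about 55%, limit read from the data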
Cardio protect: modulators protecting cardiomyocytes from myocardial damage; AID 588492; protection from H2O2 cell death, % at 20 µM; hit rate 0.63% among 360,000; H9c2 cardiomyocytes, H2O2 injury protection, ATPLite, 2 h;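 active = compounds giving at least 50% protection of heart cells from peroxide-induced death in the single-dose screen, raw or plate-pattern-corrected value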
COUP-TFII inh: NR2F2 (human) inhibition, primary screen; hit rate 0.7% among 370,000; P24468; AID 686940; HEK293T NGFI-A luciferase reporter, luminescence; inhibition, % at 8.6 µM;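 active = inhibition above a per-plate cutoff, mean inhibition of test wells between control levels plus 3 SD, cut at about 38% in these data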;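 also: cells cotransfected with COUP-TFII expression vector driving the NGFI-A reporter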
FXN GAA850 act: frataxin GAA850 promoter activation; HEK293 lucGAA850 FXN promoter luciferase reporter, 24 h; percent of 10 µM SAHA response; activation, % at 6 µM; hit rate 0.56% among 360,000; AID 540364;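 active = activation above the average of all compounds screened plus 3 SD, cutoff fixed separately per campaign, cut at about 7.5% in these data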
GalR3 antagonist: blocks the human galanin receptor 3; O60755; HEK293 GalR3-CNG cAMP membrane potential fluorescence; galR3 body fused to GalR1 C-terminus; inhibition, % at 3 µM; hit rate 0.44% among 360,000; AID 651719;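 active = inhibition above the screen-wide average plus 3 SD, cut at about 13% in these data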;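 also: forskolin and galanin both at EC90 stimulate the cells; cAMP rise reported by CNG channel membrane potential dye signal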
Target sequence (O60755 1-299 limits assumed): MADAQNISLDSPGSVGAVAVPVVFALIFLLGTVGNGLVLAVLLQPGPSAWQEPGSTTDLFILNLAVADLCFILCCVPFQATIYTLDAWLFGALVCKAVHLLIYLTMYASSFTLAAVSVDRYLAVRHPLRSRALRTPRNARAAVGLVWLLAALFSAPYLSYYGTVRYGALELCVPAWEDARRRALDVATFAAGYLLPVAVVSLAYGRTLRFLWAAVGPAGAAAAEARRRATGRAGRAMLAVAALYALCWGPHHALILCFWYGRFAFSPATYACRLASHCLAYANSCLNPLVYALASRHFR
SMARCA2 conf: confirmation of SMARCA2 (BRM) function activators. hit rate 30% among 3,500. MG213 cells, MMTV-luciferase with dexamethasone, luminescence, overnight; MG213 cells expressing E1A, Rb sequestered; DMSO wells 0%, reference activator 100%. shares compounds with SMARCA2 activ. activation, % at 9.1 µM;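 active = activation above its plate's cutoff, the mean activation of tested wells plus 3 SD, cut at about 7.9% in these data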
VP16 Luc act: activates GAL4-VP16 luciferase, flagging SMARCA2 activator hits | shares compounds with SMARCA2 activ | hit rate 41% among 3,500 | activation, % at 9.1 µM | HEK293 GAL4-VP16 pG5luc reporter, luciferase luminescence; scaled: DMSO wells 0%, SAHA wells 100% | AID 686939;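 active = activation above the solvent-only control well mean plus 3 SD, averaged across control plates, cut at about 5.2% in these data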
Numbers stand for hits; 0 = inactive; - = not tested or not shown.

SMILES	SMARCA2 activ	Gli-Sufu antag	Cardio protect	COUP-TFII inh	FXN GAA850 act	GalR3 antagonist	SMARCA2 conf	VP16 Luc act
Cc1[nH]c2ccccc2c1/C=N/Nc1nc2ccccc2[nH]1	21	0	0	0	0	0	9.2	0
Cc1[nH]c2ccccc2c1/C=N/NC(=O)c1ccc(N)cc1	9.3	0	0	0	0	0	0	0
CCC(Oc1ccc(Br)cc1)C(=O)N1CCN(c2ncccn2)CC1 (centres undefined)	0	0	0	0	0	0	-	-
O=C(NN=Cc1ccccc1)NN=Cc1ccccc1	0	0	0	0	0	0	-	-
Cc1cccc(OCC(=O)O/N=C(\N)c2ccccn2)c1C	9.2	0	0	0	0	0	10	7.0
COc1ccc(-c2cc(CNc3nc(NCc4ccccc4OC)nc4ccsc34)on2)cc1	0	-	0	0	0	0	-	-
COC(=O)c1c(NC(=O)Cc2ccccc2)sc2c1CC(C)(C)NC2(C)C	12	0	0	0	0	0	0	0
Cc1ccc(/C=C(\C#N)C(=O)Nc2ccccn2)o1	0	0	0	0	0	0	-	-
CCc1cc(=O)oc2cc(OCC(=O)NCCN3CCOCC3)c(Cl)cc12	0	0	0	0	0	0	-	-
Cc1onc(-c2c(F)cccc2Cl)c1C(=O)OCC(=O)NCc1ccccc1	0	0	0	0	0	0	-	-
Cc1sc(NC(=O)c2ccccc2F)c(CN2CCCCC2C)c1C (centres undefined)	9.5	0	0	0	0	0	8.6	11
Cc1cc2cc(CNC(=O)c3ccc4c(c3)OCO4)ccc2[nH]1	0	0	0	0	0	0	-	-
Cc1nc(NCCc2ccccc2)sc1C(=O)N(C)C	8.6	0	0	0	0	0	0	0
COc1ccc(N2CC(=O)N(c3ccccc3)C2=S)cc1	11	0	0	0	0	0	8.7	0
COc1cc(NC(=O)Cc2nn(C)c(=O)c3ccccc23)cc(OC)c1	0	0	0	0	0	0	-	-
CSCCC(NC(=O)c1ccccc1)C(=O)N/N=C(\C)c1ccccc1 (centres undefined)	0	0	0	0	0	0	-	-
O=[N+]([O-])c1cccc(-c2ccc(C(=S)N3CCN(c4ccc(F)cc4)CC3)o2)c1	9.1	0	0	0	0	0	0	0
O=C(NC(=S)Nc1ccc(NC(=O)c2cccs2)cc1)c1cc2ccccc2o1	0	0	0	0	0	0	-	-
Cn1c(=O)[nH]c(=O)c2c1nc(N1CCCCC1)n2CCSc1nc2ccccc2o1	0	0	0	0	0	-	-	-
C=COC(=O)c1sc2nc(C)cc(C)c2c1N	9.3	0	0	0	0	0	11.4	0
O=C(O)c1ccc(N/N=C/c2cc3cc4c(cc3nc2Cl)OCCO4)cc1	8.4	0	0	0	0	0	0	11.3
O=c1c2ccccc2nnn1CCc1ccccc1	10.1	-	0	0	0	0	10.6	10.3
COc1ccccc1NC(=O)c1c[nH]c2ccccc12	10	0	0	0	0	0	0	0
Cc1ccc(C2=NNC(c3ccc(Cl)cc3)=Nc3ccccc32)o1	0	0	0	0	0	0	-	-
CC(C)CCn1c(Sc2nc3ccccc3o2)nc2c1c(=O)[nH]c(=O)n2C	8.1	0	0	0	0	0	0	0
SMILES	SMARCA2 activ	Gli-Sufu antag	Cardio protect	COUP-TFII inh	FXN GAA850 act	GalR3 antagonist	SMARCA2 conf	VP16 Luc act
C/C=C/C=N\NC(=O)c1ccncc1	8.2	0	0	0	0	0	0	0
Cc1csc(NC(=O)c2ccc(OCC3CCCO3)cc2)n1 (centres undefined)	0	0	0	0	0	0	-	-
O=C1c2cccnc2-c2ncccc21	0	0	0	0	0	0	-	-
Fc1ccccc1-c1nc(-c2ccc(Cl)cc2)no1	8.0	0	0	0	0	0	13	9.7
OC1CCCN(Cc2ccc3ccc4cccc5ccc2c3c45)C1 (centres undefined)	11	0	0	0	0	0	25	0
O=C(O)c1ccc(/C=N/Nc2ccc(F)cc2F)cc1	10.9	0	0	0	0	0	0	0
Cc1ccc(SCCSc2nc(C)cc(=O)[nH]2)cc1	0	0	0	0	0	0	-	-
COc1ccc2cc(CO)n(C)c2c1	0	0	0	0	0	0	-	-
COc1ccccc1CC(=O)Nc1cccc(S(=O)(=O)N2CCOCC2)c1	0	0	0	0	0	0	-	-
COc1ccc(N=c2oc3ccc(OC)cc3cc2-c2nc3ccccc3[nH]2)cc1	14	0	0	0	0	0	0	9.9
Cc1cccc(C(=O)Nc2nc3ncccn3c2-c2ccc(F)cc2)c1	0	-	-	0	-	-	-	-
O=C(O)c1ccccc1C(=O)Nc1cccc([N+](=O)[O-])c1	0	0	0	0	0	0	-	-
O=C(C1CCCO1)N1CCN(C2=Nc3ccccc3Sc3ccccc32)CC1 (centres undefined)	0	-	-	0	-	-	-	-
CCCCOc1ccc(C2NC(=O)NC(C)=C2C(C)=O)cc1OCC (centres undefined)	0	0	0	0	0	0	-	-
O=C1c2cccc(NCCCNCCO)c2C(=O)c2cccc(NCCCNCCO)c21	28	0	0	0	0	0	0	0
COc1cc(OC)cc(C(=O)Nc2nc3ccccc3[nH]2)c1	0	0	0	0	0	0	-	-
Cc1cccc(NC(=O)c2cnc3sccn3c2=O)c1C	0	-	0	0	0	0	-	-
Cc1ccc2c(ccc[n+]2CC(=O)c2ccccc2)c1	11.7	0	0	0	0	0	0	0
CCS(=O)(=O)c1ccc2c(c1)N(S(C)(=O)=O)CC(C(=O)NCCOC)O2 (centres undefined)	12	0	0	0	0	0	0	0
CCN(CC)S(=O)(=O)c1ccc(NC(=O)c2ccccc2N(C)S(C)(=O)=O)cc1	0	0	0	0	0	0	-	-
C=C1C(=O)[C@]23C[C@H]1CCC2[C@]1(C)C(=O)CC[C@@](C)(C(=O)O)C1C[C@@H]3O (some centres undefined)	31.1	-	0	0	-	0	47.0	0
CCCOc1ccc(Cl)cc1CN1CCOCC1	0	0	0	0	0	0	-	-
Cc1cc(C)n2cc(CSc3ncn[nH]3)nc2n1	0	0	0	0	0	0	-	-
Cc1ccc(C(=O)Nc2nnc(SCC(=O)N3CCCc4ccccc43)s2)cc1	9.3	0	0	0	0	0	0	8.4
O=C1/C(=C/c2ccco2)Cc2ccccc21	11	0	0	0	0	0	13	0
